Source: PubChem BioAssay (Tox21)
Results filed as inconclusive are left out. Where a call stands in place of a potency, no number is given. Activity calls are given as the source filed them. The call rests on the fitted dose curve.

Assay: qHTS assay to identify small molecule agonists of the NFkB signaling pathway - cell viability counter screen (AID 1159515); further: nearly all actives have a fitted effect of over 55% in size
Conditions: NFkB-bla ME-180 viability, CellTiter-Glo luminescence, 5 h; series mostly up to 61 µM
Description: National Center for Advancing Translational Sciences [NCATS]
NIH Chemical Genomics Center [NCGC]
U.S. Environmental Protection Agency [EPA]
National Institutes of Environmental Health Sciences [NIEHS]
National Toxicology Program [NTP]
U.S. Food and Drug Administration [FDA]
Transcription factors and their stimulated target gene expression play pivotal roles across many cellular processes including responses to environmental stimuli. Proper regulation of associated pathways is critical to maintain cell health and function. Constitutive activation of transcription factor pathways has been implicated in tumors as it may block cellular functions such as apoptosis and lead to invasion and metastasis. One important transcription factor that stimulates gene expression in response to cytokines, UV radiation, and other stimuli is nuclear factor-kappa B (NFkB). To measure activation of the NFkB pathway, the CellSensor NFkB-bla ME-180 cell line (Life Technologies, Carlsbad, CA) that stably expresses beta-lactamase reporter gene under the regulation of a NF-kB response element was used. This assay allows measurement of the NFkB pathway activity induced by compounds in a ME-180 cell line. This system quantitates NF-kB activity using a FRET-based assay system where beta-lactamase expression disrupts FRET, allowing for fluorescent measurement of activity. This cell line has been used to screen the Tox21 10K compound library and to identify compounds that induce the NFkB pathway activity. The cytotoxicity of the Tox21 compound library against the NFkB-bla ME-180 cell line was tested in parallel by measuring cell viability using the CellTiter-Glo assay in the same wells.
Tox21 Assay Protocol Summary:
NFkB-bla ME-180 cells were dispensed at 2,000 cells/6 uL of assay medium per well into black wall/clear-bottom 1536-well plates using a Multidrop Combi (ThermoFisher Scientific, Waltham, MA) dispenser. After the assay plates were incubated at 37 C and 5% CO2 for an overnight, 23 nL of compounds dissolved in DMSO, positive controls or DMSO only was transferred to the assay plate by a Pintool station (Kalypsys, San Diego, CA). The assay plates were incubated at 37 C and 5% CO2 for 5 hr. One uL of LiveBLAzer B/G FRET substrate (Life Technologies) was added using a Flying Reagent Dispenser (Aurora Discovery, San Diego, CA) and the plates were incubated at room temperature for 1.5 hr. Fluorescence intensity (405 nm excitation, 460 nm and 530 nm emissions) was measured using an Envision plate reader (PerkinElmer, Shelton, CT). For cytotoxicity, 3 ul/well of CellTiter-Glo reagent was added into the assay plates using an FRD. After 30 min incubation at room temperature, the luminescence intensity was measured using a ViewLux plate reader (PerkinElmer).

SMILES | Potency
O=C(/C=C/c1ccc([N+](=O)[O-])cc1)c1ccccc1 | inactive
Nc1c(Cl)cc(Cl)cc1[N+](=O)[O-] | inactive
CCN(CC)C(=O)/C(C#N)=C/c1cc(O)c(O)c([N+](=O)[O-])c1 | inactive
CC(C)(C(=O)c1cccnc1)c1cccnc1 | inactive
COc1ccc(C2C(=O)c3ccccc3C2=O)cc1 | inactive
COc1cc(C(C)=O)ccc1OCCCN1CCC(c2noc3cc(F)ccc23)CC1 | inactive
Cc1c[nH]c2ccccc12 | inactive
O[C@@H](CNC[C@H](O)[C@H]1CCc2cc(F)ccc2O1)[C@@H]1CCc2cc(F)ccc2O1 | inactive
CCCCCCCC(=O)OCCCCCC | inactive
C=CC(=O)NC(C)C | inactive
CN(C)CC/C=C1\c2ccccc2Sc2ccc(Cl)cc21 | inactive
COC(=O)CC(C(C)=O)C(=O)OC (stereo not given) | inactive
c1ccc(CCCc2ccncc2)cc1 | inactive
CCCCCCC(O)CCCCCCCCCCC(=O)OC (stereo not given) | inactive
Cc1cc(CCC(=O)OCCOCCOCCOC(=O)CCc2cc(C)c(O)c(C(C)(C)C)c2)cc(C(C)(C)C)c1O | inactive
Cc1ccc2c(c1[N+](=O)[O-])C(=O)c1ccccc1C2=O | inactive
O=C(c1ccccc1)C1CCC1 | inactive
Oc1ccc2c(c1)Cc1ccccc1-2 | inactive
C=C(C)C(=O)OCCC(F)(F)C(F)(F)C(F)(F)C(F)(F)C(F)(F)C(F)(F)F | inactive
ClC1=C(Cl)C1(Cl)Cl | inactive

SMILES | Potency
C/C(C=O)=C\c1ccccc1 | inactive
CC(=O)NNC(C)=O | inactive
CC(C)(O)c1coc(S(=O)(=O)NC(=O)Nc2c3c(cc4c2CCC4)CCC3)c1 | inactive
CCCc1nc2c(C)cc(-c3nc4ccccc4n3C)cc2n1Cc1ccc(-c2ccccc2C(=O)O)cc1 | inactive
CC[C@@H](CO)NCCN[C@@H](CC)CO | inactive
CC1=C2[C@@H]([C@H](C)CC[C@H]2/C=C(\C)C(=O)O)[C@H](O)C1 | inactive
Nc1ccc(NC(=O)c2ccc(N)cc2)cc1 | inactive
COc1ccc(-n2nc(C(F)F)cc2-c2ccc(S(C)=O)cc2)cc1 (stereo not given) | inactive
CCCCCc1ccco1 | inactive
O=NN(CCCl)C(=O)NCCCl | inactive
COC(C)(C)OC | inactive
CC(C)COC(=O)COc1cc(Cl)c(Cl)cc1Cl | inactive
CCCCCCCCCCCCCOC(=O)CCSCCC(=O)OCCCCCCCCCCCCC | inactive
CC(CCc1ccc(O)cc1)NCCc1ccc(O)c(O)c1 (stereo not given) | inactive
Cc1cccc2sc(N)nc12 | inactive
N[C@@H](Cc1cc(I)c(O)c(I)c1)C(=O)O | inactive
CCCOC(=O)c1c(Cl)c(Cl)c(Cl)c(Cl)c1C(=O)OCCC | inactive
CC/C=C\C/C=C\C/C=C\CCCCCCCC(=O)OCC | inactive
CCOC(=O)c1c(N)sc2c1CCN(Cc1ccccc1)C2 | inactive
O=C(O)c1cccc(Oc2ccccc2)c1 | inactive
